# Laboratory results published in PMC7862700, “An all-to-all approach to the identification of sequence-specific readers for epigenetic DNA modifications on cytosine”.
# Tests used:
# Experiment in all cases: DAPPL (digital affinity profiling via proximity ligation, sequencing); 10 mM Tris-HCl pH 7.5, 50 mM NaCl, 1 mM DTT, 4% glycerol, room temperature, 30 min; GST-TFs on glutathione beads, 16-mer random dsDNA library, 0.1% formaldehyde crosslink after washing; high values mean tight binding
# FEV = biological target: T1, FEV (Homo sapiens, UniProt Q99581 1-238); conditions: protein: recombinant; tags: N-terminal GST; dsDNA, one strand shown
# T1 sequence: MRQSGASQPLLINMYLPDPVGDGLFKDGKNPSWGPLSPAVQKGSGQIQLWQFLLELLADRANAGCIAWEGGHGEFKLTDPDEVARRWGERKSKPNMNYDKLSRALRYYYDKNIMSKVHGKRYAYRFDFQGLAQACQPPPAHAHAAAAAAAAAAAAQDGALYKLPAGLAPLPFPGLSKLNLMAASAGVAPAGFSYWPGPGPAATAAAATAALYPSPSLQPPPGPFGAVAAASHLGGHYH
# In short: (§1)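 Pools of DNA-barcoded human transcription factors, expressed in yeast as GST fusions on glutathione beads and combined with a tag-only sample, were incubated with 200 nmole of a 16-mer random double-stranded DNA library. Incubation took 30 min at room temperature in Tris/NaCl/DTT/glycerol buffer and was followed by washing, 0.1% formaldehyde crosslinking, proximity ligation (BsaI/T4 ligase, 1 h, 37 °C), PCR amplification and sequencing on an Illumina NextSeq500. Binding signal is the ratio of a hexamer's read frequency for a factor to its frequency for the tag-only sample.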
# ETV5 = ETV5 (Homo sapiens, UniProt P41161 1-510); conditions: protein: recombinant; tags: N-terminal GST; dsDNA, one strand shown
# In short: as §1
# HSF1 = HSF1 (Homo sapiens, UniProt Q00613 1-529); conditions: protein: recombinant; tags: N-terminal GST; chain copies: 3; dsDNA, one strand shown
# In short: as §1
# SPIC = biological target: T2, SPIC (Homo sapiens, UniProt Q8N5J4 1-248); conditions: protein: recombinant; tags: N-terminal GST; dsDNA, one strand shown
# T2 sequence: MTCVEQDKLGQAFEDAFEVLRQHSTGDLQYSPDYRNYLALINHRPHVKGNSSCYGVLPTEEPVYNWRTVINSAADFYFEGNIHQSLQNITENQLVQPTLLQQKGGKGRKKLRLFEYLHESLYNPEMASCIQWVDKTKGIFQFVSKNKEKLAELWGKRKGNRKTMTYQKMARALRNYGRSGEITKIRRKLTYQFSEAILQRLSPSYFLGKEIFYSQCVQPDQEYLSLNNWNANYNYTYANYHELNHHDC
# In short: as §1
# ELF4 = ELF4 (Homo sapiens, UniProt Q99607 1-663); conditions: protein: recombinant; tags: N-terminal GST; dsDNA, one strand shown
# In short: as §1
# ELK4 = biological target: T3, ELK4 (Homo sapiens, UniProt P28324-2 1-405); conditions: protein: recombinant; tags: N-terminal GST; dsDNA, one strand shown
# T3 sequence: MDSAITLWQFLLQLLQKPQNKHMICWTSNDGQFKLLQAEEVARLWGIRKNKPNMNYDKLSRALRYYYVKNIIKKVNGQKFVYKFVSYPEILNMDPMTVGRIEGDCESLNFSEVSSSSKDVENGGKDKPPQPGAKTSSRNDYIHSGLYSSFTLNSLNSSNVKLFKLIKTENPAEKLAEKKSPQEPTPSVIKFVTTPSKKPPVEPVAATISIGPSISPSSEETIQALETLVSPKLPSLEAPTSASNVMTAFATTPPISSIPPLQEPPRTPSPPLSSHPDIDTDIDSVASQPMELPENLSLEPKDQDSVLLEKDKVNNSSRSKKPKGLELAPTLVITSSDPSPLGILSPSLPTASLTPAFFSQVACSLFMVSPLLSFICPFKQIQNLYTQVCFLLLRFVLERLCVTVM
# In short: as §1
# ETV2 = biological target: T4, ETV2 (Homo sapiens, UniProt O00321 1-342); conditions: protein: recombinant; tags: N-terminal GST; dsDNA, one strand shown
# T4 sequence: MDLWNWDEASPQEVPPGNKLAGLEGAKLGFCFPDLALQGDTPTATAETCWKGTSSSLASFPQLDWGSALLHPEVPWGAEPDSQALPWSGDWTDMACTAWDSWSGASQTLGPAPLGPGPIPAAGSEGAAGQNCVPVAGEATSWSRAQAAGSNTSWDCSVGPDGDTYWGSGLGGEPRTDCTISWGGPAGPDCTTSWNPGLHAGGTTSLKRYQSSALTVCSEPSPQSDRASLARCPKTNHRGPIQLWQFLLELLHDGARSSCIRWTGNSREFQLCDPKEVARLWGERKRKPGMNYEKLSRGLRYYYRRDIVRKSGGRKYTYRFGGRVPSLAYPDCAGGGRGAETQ
# In short: as §1
# ELF3 = biological target: T5, ELF3 (Homo sapiens, UniProt P78545 1-371); conditions: protein: recombinant; tags: N-terminal GST; dsDNA, one strand shown
# T5 sequence: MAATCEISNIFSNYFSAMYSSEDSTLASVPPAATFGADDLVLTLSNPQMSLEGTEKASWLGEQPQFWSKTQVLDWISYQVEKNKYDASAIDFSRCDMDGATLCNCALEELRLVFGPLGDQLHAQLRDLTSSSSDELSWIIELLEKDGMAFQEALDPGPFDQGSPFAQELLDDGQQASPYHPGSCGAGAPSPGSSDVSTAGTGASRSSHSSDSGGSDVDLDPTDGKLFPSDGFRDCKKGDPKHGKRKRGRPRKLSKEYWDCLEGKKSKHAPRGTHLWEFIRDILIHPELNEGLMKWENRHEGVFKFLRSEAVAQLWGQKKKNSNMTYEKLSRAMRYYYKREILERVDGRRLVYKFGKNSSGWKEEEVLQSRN
# In short: as §1
# CRX = CRX (Homo sapiens, UniProt O43186 1-299); conditions: protein: recombinant; tags: N-terminal GST; dsDNA, one strand shown
# In short: as §1
# ETV1 = ETV1 (Homo sapiens, UniProt P50549 1-477); conditions: protein: recombinant; tags: N-terminal GST; dsDNA, one strand shown
# In short: as §1
# ERF = biological target: T6, ERF (Homo sapiens, UniProt P50548 1-548); conditions: protein: recombinant; tags: N-terminal GST; dsDNA, one strand shown
# T6 sequence: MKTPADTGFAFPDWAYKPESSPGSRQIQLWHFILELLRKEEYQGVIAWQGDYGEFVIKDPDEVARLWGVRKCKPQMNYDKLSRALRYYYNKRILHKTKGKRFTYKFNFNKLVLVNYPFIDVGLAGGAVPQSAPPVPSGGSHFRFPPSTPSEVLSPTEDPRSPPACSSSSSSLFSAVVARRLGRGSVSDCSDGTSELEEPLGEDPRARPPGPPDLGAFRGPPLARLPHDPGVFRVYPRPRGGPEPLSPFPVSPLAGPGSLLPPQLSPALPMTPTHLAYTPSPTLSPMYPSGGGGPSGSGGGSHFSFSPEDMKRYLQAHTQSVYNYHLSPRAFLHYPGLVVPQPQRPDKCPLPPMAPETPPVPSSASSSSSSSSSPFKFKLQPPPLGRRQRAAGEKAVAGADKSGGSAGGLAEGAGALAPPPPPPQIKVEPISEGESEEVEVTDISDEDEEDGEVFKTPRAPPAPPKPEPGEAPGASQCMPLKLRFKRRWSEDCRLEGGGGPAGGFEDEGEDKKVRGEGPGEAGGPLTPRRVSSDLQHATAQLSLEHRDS
# In short: as §1
# ETV3L = biological target: T7, ETV3L (Homo sapiens, UniProt Q6ZN32 1-361); conditions: protein: recombinant; tags: N-terminal GST; dsDNA, one strand shown
# T7 sequence: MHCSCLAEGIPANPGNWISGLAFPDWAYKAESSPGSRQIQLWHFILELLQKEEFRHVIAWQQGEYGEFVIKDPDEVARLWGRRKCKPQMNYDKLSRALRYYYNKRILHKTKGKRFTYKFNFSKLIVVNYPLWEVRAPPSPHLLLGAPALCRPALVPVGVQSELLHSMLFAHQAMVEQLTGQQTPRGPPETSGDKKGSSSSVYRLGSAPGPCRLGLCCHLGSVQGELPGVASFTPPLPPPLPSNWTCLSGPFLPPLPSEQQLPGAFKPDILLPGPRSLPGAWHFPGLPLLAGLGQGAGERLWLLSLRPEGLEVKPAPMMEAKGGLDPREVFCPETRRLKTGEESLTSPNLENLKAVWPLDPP
# In short: as §1
# ETS2 = biological target: T8, ETS2 (Homo sapiens, UniProt P15036 1-469); conditions: protein: recombinant; tags: N-terminal GST; dsDNA, one strand shown
# T8 sequence: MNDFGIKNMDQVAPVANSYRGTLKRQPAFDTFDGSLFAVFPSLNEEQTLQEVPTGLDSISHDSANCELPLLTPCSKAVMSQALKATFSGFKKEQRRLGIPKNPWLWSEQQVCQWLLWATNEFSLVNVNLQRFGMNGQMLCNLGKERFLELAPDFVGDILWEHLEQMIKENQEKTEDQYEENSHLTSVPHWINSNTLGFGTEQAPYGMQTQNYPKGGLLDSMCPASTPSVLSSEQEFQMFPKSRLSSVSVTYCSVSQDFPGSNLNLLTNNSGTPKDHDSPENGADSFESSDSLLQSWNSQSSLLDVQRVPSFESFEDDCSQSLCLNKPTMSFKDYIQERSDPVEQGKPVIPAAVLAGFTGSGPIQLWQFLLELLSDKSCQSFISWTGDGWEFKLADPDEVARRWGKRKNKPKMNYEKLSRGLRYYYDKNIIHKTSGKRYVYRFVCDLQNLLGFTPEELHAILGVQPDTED
# In short: as §1
# SPDEF = biological target: T9, SPDEF (Homo sapiens, UniProt O95238 1-335); conditions: protein: recombinant; tags: N-terminal GST; dsDNA, one strand shown
# T9 sequence: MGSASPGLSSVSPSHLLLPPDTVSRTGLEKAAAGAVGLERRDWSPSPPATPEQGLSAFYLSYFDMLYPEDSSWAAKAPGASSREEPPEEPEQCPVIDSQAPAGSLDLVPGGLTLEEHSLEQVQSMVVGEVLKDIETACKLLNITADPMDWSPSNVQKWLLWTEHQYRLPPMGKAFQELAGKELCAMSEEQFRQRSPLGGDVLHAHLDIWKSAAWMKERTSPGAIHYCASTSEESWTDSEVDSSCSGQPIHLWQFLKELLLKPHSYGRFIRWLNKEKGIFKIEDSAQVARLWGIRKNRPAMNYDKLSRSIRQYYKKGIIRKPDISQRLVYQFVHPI
# In short: as §1
# ETV7 = biological target: T10, ETV7 (Homo sapiens, UniProt Q9Y603 1-341); conditions: protein: recombinant; tags: N-terminal GST; dsDNA, one strand shown
# T10 sequence: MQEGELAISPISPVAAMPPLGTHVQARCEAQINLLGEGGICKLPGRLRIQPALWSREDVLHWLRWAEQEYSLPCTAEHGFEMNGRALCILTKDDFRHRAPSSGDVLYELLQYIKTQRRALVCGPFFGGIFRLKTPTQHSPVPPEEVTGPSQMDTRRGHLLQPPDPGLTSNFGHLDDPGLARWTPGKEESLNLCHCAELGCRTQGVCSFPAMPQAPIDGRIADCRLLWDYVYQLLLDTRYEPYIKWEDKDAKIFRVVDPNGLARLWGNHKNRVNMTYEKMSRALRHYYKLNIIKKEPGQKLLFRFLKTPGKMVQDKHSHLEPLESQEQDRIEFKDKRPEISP
# In short: as §1
# ELF5 = biological target: T11, ELF5 (Homo sapiens, UniProt Q9UKW6-2 1-255); conditions: protein: recombinant; tags: N-terminal GST; dsDNA, one strand shown
# T11 sequence: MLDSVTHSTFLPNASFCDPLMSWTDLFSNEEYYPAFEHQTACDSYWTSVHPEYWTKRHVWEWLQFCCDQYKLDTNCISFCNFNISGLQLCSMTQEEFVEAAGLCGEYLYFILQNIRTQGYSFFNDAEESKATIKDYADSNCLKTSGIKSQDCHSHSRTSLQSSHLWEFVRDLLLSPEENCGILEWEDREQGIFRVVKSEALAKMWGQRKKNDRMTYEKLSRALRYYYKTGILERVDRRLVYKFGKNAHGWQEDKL
# In short: as §1
# ETV3 = biological target: T12, ETV3 (Homo sapiens, UniProt P41162-2 1-143); conditions: protein: recombinant; tags: N-terminal GST; dsDNA, one strand shown
# T12 sequence: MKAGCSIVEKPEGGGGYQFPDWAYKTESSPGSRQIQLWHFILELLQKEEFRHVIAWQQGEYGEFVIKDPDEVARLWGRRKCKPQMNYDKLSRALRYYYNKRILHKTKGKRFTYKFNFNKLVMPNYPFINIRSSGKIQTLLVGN
# In short: as §1
# ETV6 = ETV6 (Homo sapiens, UniProt P41212 1-452); conditions: protein: recombinant; tags: N-terminal GST; dsDNA, one strand shown
# In short: as §1
# ETV1, sequence (P50549 whole entry): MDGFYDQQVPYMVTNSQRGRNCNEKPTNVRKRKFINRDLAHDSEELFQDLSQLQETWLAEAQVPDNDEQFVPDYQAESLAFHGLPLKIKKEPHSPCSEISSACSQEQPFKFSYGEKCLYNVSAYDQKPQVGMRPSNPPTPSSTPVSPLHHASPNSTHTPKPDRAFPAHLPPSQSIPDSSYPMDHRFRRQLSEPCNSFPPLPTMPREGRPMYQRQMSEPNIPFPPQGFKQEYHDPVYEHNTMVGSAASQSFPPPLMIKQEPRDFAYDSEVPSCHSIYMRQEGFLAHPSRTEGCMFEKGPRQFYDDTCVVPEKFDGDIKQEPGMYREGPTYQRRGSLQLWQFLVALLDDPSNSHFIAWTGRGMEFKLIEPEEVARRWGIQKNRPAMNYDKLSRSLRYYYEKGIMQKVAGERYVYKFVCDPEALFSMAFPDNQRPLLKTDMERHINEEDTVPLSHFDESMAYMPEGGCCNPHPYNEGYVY
# ELF4, sequence (Q99607 whole entry): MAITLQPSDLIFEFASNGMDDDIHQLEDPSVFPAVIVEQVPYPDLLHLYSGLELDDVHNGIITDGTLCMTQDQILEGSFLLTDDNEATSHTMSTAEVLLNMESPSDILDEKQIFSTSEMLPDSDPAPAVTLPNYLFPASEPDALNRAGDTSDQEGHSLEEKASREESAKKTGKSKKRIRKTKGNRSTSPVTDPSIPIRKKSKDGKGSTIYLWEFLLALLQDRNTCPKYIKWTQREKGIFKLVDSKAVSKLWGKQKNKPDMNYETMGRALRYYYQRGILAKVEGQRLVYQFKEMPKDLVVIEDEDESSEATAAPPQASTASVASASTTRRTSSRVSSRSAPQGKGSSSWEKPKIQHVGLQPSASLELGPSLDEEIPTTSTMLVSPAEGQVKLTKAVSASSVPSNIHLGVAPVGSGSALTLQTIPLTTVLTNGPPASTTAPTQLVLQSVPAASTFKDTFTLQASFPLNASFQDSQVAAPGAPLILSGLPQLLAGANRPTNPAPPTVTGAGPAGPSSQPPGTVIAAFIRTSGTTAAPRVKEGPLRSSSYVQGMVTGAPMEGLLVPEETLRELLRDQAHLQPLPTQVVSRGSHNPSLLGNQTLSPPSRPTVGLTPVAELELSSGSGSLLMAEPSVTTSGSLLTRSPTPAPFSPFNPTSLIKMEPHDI
# ETV6, sequence (P41212 whole entry): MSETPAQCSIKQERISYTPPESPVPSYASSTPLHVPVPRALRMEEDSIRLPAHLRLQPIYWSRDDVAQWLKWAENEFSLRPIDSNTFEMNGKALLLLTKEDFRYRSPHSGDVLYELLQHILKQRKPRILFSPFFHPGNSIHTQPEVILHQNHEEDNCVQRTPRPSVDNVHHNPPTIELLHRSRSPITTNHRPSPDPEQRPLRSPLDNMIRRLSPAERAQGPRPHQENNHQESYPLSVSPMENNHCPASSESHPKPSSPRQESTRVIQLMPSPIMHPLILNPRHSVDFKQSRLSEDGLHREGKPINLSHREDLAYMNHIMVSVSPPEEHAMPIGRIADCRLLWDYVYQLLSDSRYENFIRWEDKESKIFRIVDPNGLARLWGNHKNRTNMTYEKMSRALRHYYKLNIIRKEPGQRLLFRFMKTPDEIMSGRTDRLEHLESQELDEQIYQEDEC
# ETV5, sequence (P41161 whole entry): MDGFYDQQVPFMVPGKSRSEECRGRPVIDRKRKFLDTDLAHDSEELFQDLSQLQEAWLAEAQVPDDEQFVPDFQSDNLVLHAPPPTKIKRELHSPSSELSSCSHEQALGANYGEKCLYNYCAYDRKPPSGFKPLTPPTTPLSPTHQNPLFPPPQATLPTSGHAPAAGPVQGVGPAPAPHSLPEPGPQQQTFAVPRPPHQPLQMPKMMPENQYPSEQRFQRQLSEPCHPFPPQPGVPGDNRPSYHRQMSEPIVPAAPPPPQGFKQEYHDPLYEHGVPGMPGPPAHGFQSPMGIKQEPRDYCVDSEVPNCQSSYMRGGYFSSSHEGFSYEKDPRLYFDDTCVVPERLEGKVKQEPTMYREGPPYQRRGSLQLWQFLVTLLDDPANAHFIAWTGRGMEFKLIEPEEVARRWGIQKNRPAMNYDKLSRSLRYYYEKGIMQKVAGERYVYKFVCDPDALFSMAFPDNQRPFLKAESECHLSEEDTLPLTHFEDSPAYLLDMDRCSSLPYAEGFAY
# CRX, sequence (O43186 whole entry): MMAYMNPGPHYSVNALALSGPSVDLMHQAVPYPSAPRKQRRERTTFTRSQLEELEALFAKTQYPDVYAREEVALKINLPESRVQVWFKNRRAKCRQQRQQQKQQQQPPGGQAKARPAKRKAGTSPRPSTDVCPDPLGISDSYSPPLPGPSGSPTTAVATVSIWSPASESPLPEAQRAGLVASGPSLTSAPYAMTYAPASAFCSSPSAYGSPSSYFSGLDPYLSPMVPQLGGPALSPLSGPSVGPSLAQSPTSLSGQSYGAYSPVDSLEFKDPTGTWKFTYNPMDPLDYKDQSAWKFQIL
# HSF1, sequence (Q00613 whole entry): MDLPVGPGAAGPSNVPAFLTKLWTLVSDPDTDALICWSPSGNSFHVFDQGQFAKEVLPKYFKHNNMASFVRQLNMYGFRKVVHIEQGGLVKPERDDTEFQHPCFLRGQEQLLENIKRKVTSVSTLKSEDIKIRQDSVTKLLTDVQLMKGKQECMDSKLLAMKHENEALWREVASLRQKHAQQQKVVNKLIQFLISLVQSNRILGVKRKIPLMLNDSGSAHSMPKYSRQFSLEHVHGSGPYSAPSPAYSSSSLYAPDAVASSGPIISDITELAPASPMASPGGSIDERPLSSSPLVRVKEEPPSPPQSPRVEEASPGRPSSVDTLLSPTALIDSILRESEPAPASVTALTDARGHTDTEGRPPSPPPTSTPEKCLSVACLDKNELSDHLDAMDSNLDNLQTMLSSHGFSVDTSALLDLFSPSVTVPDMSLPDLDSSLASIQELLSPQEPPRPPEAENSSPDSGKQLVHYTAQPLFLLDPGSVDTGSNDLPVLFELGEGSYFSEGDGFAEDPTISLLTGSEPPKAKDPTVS
sequence,measurement,setting,value
TCTTGC,binding signal,FEV,"1.24 fold enrichment (6-mer frequency, TF over GST control)"
same,binding signal,ETV5,"1.39 fold enrichment (6-mer frequency, TF over GST control)"
same,binding signal,HSF1,"1.2 fold enrichment (6-mer frequency, TF over GST control)"
same,binding signal,SPIC,"1.36 fold enrichment (6-mer frequency, TF over GST control)"
same,binding signal,ELF4,"1.32 fold enrichment (6-mer frequency, TF over GST control)"
same,binding signal,ELK4,"1.3 fold enrichment (6-mer frequency, TF over GST control)"
same,binding signal,ETV2,"1.36 fold enrichment (6-mer frequency, TF over GST control)"
same,binding signal,ELF3,"1.4 fold enrichment (6-mer frequency, TF over GST control)"
same,binding signal,CRX,"1.21 fold enrichment (6-mer frequency, TF over GST control)"
same,binding signal,ETV1,"1.4 fold enrichment (6-mer frequency, TF over GST control)"
same,binding signal,ERF,"1.4 fold enrichment (6-mer frequency, TF over GST control)"
same,binding signal,ETV3L,"1.36 fold enrichment (6-mer frequency, TF over GST control)"
same,binding signal,ETS2,"1.35 fold enrichment (6-mer frequency, TF over GST control)"
same,binding signal,SPDEF,"1.33 fold enrichment (6-mer frequency, TF over GST control)"
same,binding signal,ETV7,"1.38 fold enrichment (6-mer frequency, TF over GST control)"
same,binding signal,ELF5,"1.34 fold enrichment (6-mer frequency, TF over GST control)"
same,binding signal,ETV3,"1.47 fold enrichment (6-mer frequency, TF over GST control)"
same,binding signal,ETV6,"1.18 fold enrichment (6-mer frequency, TF over GST control)"
